HCV inhibitor: inhibitors of hepatitis C virus infection. Huh7.5.1 HCVcc-Cre infection, luciferase reporter, 44 h. Potency, µM (highest dose often 41.8 µM), inactives show top-dose activity change, negative = inhibition, actives largely listed as inhibitors. 3.4% of 340,000 active; active = well fitted inhibition curve with a large enough effect; inconclusive = small, poorly fitted or top-dose-only effect, or another doubt; inactive = no such curve, though single readings can be large or run the other way; also: potency is read from the fitted curve at half-maximal effect; % is scaled to controls: 0 for no effect and ±100 for the full control effect
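Infectious HCVcc-Cre (~0.5 moi) was added to cells just after compound, with cells seeded 4 h earlier at 1,000 per well. Luciferase activity after 44 h culture reported infection; substrate was incubated 15 min at room temperature before reading.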
SARS PLpro yeast-1: inhibitors of SARS-CoV papain-like protease in yeast | Potency, µM (highest dose often 32.9 µM), for inactives: top-dose activity, positive = growth rescue, hits mostly activators | 0.19% of 330,000 active | S. cerevisiae expressing SARS-CoV PLpro, growth rescue; calls by dose curve; also: potency is read from the fitted curve at half-maximal effect; 0% is about no effect; nearly all actives have a fitted effect of over 55% in size
MARV entry inh: Marburg virus entry inhibition | Marburg virus pseudotyped entry inhibition, cell reporter | Potency, µM (highest dose often 37.8 µM), for the others: at the highest dose activity change, negative = inhibition, usual class: inhibitors | AID 540276 | 1.8% of 300,000 active; calls by dose curve; tested in HEK293 cells; also: potency is read from the fitted curve at half-maximal effect; % is scaled to controls: 0 for no effect and ±100 for the full control effect
HCMV inh: inhibitors of human cytomegalovirus | activity change, negative = inhibition, % at 57.5 µM | HFF cells, HCMV-luciferase reporter, 72 h; hits give low values | 4.5% of 410,000 active; in the data active = activity change below about -60%; inconclusive = no clear call, values can overlap the other calls; inactive = above about -39%; also: % is scaled to controls: 0 for no effect and ±100 for the full control effect
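Two compound doses tested in HFFs infected with HCMV-luciferase, MOI 1 PFU/cell, 72 h at 37C. Lysate luminescence read with OneGlo; data normalized against buffer-only and 10uM Salinomycin inhibitor controls.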
FMDV antiviral: blocks foot and mouth disease virus; 1.2% of 410,000 active; AID 1159524; FMDV antiviral cell-based qHTS; Potency, µM (doses to about 57.9 µM), without a hit: at the highest dose activity change, negative = inhibition, most hits filed as inhibitors; calls by dose curve; tested in HEK293T cells; also: read-out not given here; potency is read from the fitted curve at half-maximal effect; % is scaled to controls: 0 for no effect and ±100 for the full control effect; nearly all actives have a fitted effect of over 45% in size
Lassa entry inh: inhibitors of Lassa virus binding or cell entry | 1.2% of 300,000 active | Potency, µM (top dose mostly 37.9 µM), for the others: at the top dose activity change, negative = inhibition, actives largely listed as inhibitors | Lassa virus pseudotype entry inhibition, cell reporter; calls by dose curve; tested in HEK293 cells; also: potency is read from the fitted curve at half-maximal effect; % is scaled to controls: 0 for no effect and ±100 for the full control effect; nearly all actives have a fitted effect of over 50% in size
SARS PLpro yeast-2: Inhibits SARS-CoV PLP in yeast, hit validation; shares compounds with SARS PLpro yeast-1; yeast expressing SARS-CoV PLpro, growth phenotype rescue; calls only; 19% of 1,000 active; AID 652038; call rule not given here
Starred values were filed as active, the others as inactive; i = inactive; ? = inconclusive; nt = no result given; + = active, no number; ! = repeats disagree; [ ] = dose if it differs, or a comment. A selection: hits, their analogues and other compounds. The true share with any hit is near 8%.

SMILES | HCV inhibitor | SARS PLpro yeast-1 | MARV entry inh | HCMV inh | FMDV antiviral | Lassa entry inh | SARS PLpro yeast-2
CCOc1ccc(-c2csc(-c3c(N)c(C(=O)c4ccc5c(c4)OCO5)n4ccccc34)n2)cc1 | nt | nt | 1%[46.1 µM] | 12 | 5% | 9%[46.1 µM] | nt
CN(CCNC(=O)Cn1c(=O)sc2ccccc21)Cc1ccccc1 | -1% | ? | nt | 9 | -16% | nt | i
COc1ccc(CCNC2CC(=O)N(CCc3ccccc3)C2=O)cc1 (centres undefined) | -2% | -17% | 22% | 0 | nt | -23% | nt
Cc1ccc(-c2n[nH]c(=O)c3ccccc23)cc1S(=O)(=O)NCC1CCCO1 (centres undefined) | -17% | 3% | 3%[46.1 µM] | -5 | 24% | -1%[46.1 µM] | nt
COc1ccc2c(c1)c(CC(=O)Nc1c(C)cccc1C)c(C)n2C(=O)c1ccc(Cl)cc1 | nt | nt | -16%[46.1 µM] | -17 | ? | 0%[46.1 µM] | nt
O=C(Nc1cccnc1)c1ccc([N+](=O)[O-])o1 | ? | 0% | nt | -29 | -24% | nt | nt
CCNC(=O)N[C@H]1CC[C@@]23CCCN2C(=O)CCC[C@H]3C1Cc1ccccc1 (some centres undefined) | nt | nt | nt | -6 | nt | nt | nt
CC(C)CCNC(=O)c1ccc(Cn2c(SCC(=O)NC(C)C)nc3ccccc3c2=O)cc1 | nt | nt | nt | 7 | -20% | ? | nt
CCCN1CCN(C(=O)c2noc3c2COc2ccc(C)cc2-3)CC1 | 6% | ? | nt | 15 | -21% | nt | i
CCOC(=O)CNc1ncnc2c1nnn2C | nt | nt | nt | -25 | -8% | 7%[46.1 µM] | nt
O=C(O)CCNC(=O)OCC1c2ccccc2-c2ccccc21 | 18% | 0% | nt | ? | -13% | nt | nt
Cc1ccc(S(=O)(=O)N2CC(O)CC2C(=O)OCc2nc3sc(C)c(C)c3c(=O)[nH]2)cc1 (centres undefined) | 6% | ? | 12% | -26 | -4% | 1% | i
COc1ccc(Cn2c(O)c(/C=N/NC(=O)c3ccccc3O)c(=O)[nH]c2=O)cc1 | 8% | 10µM* | 2%[46.1 µM] | ? | 0% | -2% | i
Cc1c(-c2nsc(NC(=O)c3ccccc3)n2)nnn1-c1ccc(C(F)(F)F)c(Cl)c1 | nt | nt | ? | 4 | -4% | 0%[46.1 µM] | nt
C=C(C)CNC(=S)N/N=C(\C)c1ccc(Cl)s1 | ? | ? | -2% | ? | -2% | -15% | +
Cc1ccc(CN2CCN(/N=C/c3ccc(C(F)(F)F)cc3)CC2)c(C)c1 | 10% | ? | -23% | -15 | -22% | 3% | i
COc1cccc(C(CNC(=O)C2CCN(C(=O)Nc3ccccc3)CC2)N(C)C)c1 (centres undefined) | -2% | ? | ? | 12 | 12% | 3% | i
CCN1C(=NCc2ccccc2)N[C@@H](c2ccccc2)[C@H](C(=O)OC)[C@H]1C | 16% | ? | -16%[14.2 µM] | -37 | -13% | nt | i
CCCCN(C)CC(O)Cn1cc(/C=C/C(=O)c2cccs2)c2ccccc21 (centres undefined) | ? | -3% | ? | nt | 0% | ? | nt
COc1ccc(C2Oc3cc(OC)cc(OC)c3CC2O)cc1 (centres undefined) | nt | nt | nt | nt | -3% | nt | nt
COc1ccc(C2CC(c3ccccc3)=NN2C(=O)c2ccc(F)cc2)cc1 (centres undefined) | 14% | 1% | 4% | -13 | 3% | -12% | nt
Cc1cc(-c2n[nH]c(=S)n2CC(C)C)cs1 | -3% | ? | 1% | ? | -22% | ? | +
Cc1ccc(-n2c(C)cc(/C=N/NC(N)=S)c2C)cc1 | ? | 11µM* | ? | -15 | -9% | ? | +
CCOC(=O)C1(Cc2cccc(Cl)c2)CCCN(C(=O)c2ccco2)C1 (centres undefined) | -6% | 3% | nt | 10 | -3% | nt | nt
CCOc1ccc(NC(=O)CCCOc2cc(=O)n(C)c3ccccc23)cc1 | ? | ? | 4%[46.1 µM] | 23 | 3% | 12%[46.1 µM] | +
Cc1cc(C(=O)Nc2cccc(-c3nc(CNC(=O)c4ccccc4C(F)(F)F)c(C)o3)c2)c(C)o1 | nt | nt | nt | nt | 28% | nt | nt
O=Cc1c(Sc2ccccc2)nc2ccccn2c1=O | -8% | ? | ? | 43 | ? | ? | i
Cc1c(Cl)ccc2c(C(N)=O)cc(-c3ccccn3)nc12 | 9% | -2% | ? | 25 | -15% | 9% | nt
O=C(Cc1cnn(-c2ccccc2)c1)c1ccc(O)c(O)c1O | -20% | ? | -1% | 52 | 2% | ? | i
COc1ccc(N(C(C)C(=O)NN=C2CCCC2)S(C)(=O)=O)cc1 (centres undefined) | 12% | 11µM* | nt | -30 | 1% | nt | i

Bioassay records: PubChem BioAssay, National Center for Advancing Translational Sciences (NCATS)
